Consider 7 compounds from PubChem BioAssay (NCATS).

Unmarked numbers belong to inactive results. Records with an inconclusive call do not appear. The source made the active and inactive calls. Unless noted, calls come from the whole dose curve; as a rule, active = well fitted curve in either direction with a large enough effect (not every such curve was filed as active); inconclusive = small, poorly fitted or top-dose-only effect, or another doubt; inactive = flat fitted curve, though single readings scatter.

Assay [1] in a line: AP1 Signaling Pathway (AID 357).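 Note: ME-180 reporter cells stimulated with EGF at its EC50 level; % is set by controls: 0 for no effect and ±100 for the full control effect.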 The following applies: ME-180 AP-1-bla reporter, EGF-induced, beta-lactamase ratio, 5 h; at 7.69 µM (top of the series) unless noted. The method in brief: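 First, ME-180 AP-1-bla cells were cultured overnight at 37 °C in low-serum Opti-MEM. Next, titrated compounds with EC50 EGF were incubated 5 hours. Finally, CCF4 was added for 2.5 hours and the 460/530 nm ratio recorded.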

For assay [2], the target named is Cytochrome P450 1A2 (Homo sapiens) (UniProt P05177). The experiment in a line: p450-cyp1a2 (AID 410; calls by dose curve; note: potency is the fitted concentration of half-maximal effect). Particulars: recombinant CYP1A2, luciferin-ME demethylation, luminescence; series mostly up to 57 µM. An outline of the steps:
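Read-out is luminescence from luciferin produced by CYP1A2 demethylation of Luciferin-ME (100uM, at Km). Detection reagent stopped the 60 min NADPH-dependent reaction; signals were normalized to 57 uM furafylline.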

A short description of assay [3]: NFAT Signaling Pathway (AID 444).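 Note: carbachol stimulus at about its EC50 of 1 µM final; % is set by controls: 0 for no effect and ±100 for the full control effect.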 Particulars: Jurkat NFAT-bla M1, carbachol, beta-lactamase ratio, 5 h; at 7.69 µM (top of the series) unless noted. The method in brief: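 Jurkat cells with NFAT-driven β-lactamase reporter and co-expressed M1 receptor, stimulated with carbachol (final 1 uM, ~EC50), compound titration, 5 h at 37 °C. CCF4 loaded 1 h at RT; 460/530 nm ratio gave %activity and AC50.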

Assay [4] is described as follows: Stat Signaling Pathway (AID 446).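 Note: ME-180 cervical cancer cells given 40 pM IL-6 alongside compound; SIE-controlled beta-lactamase reporter measured as 460/530 nm FRET emission ratio; % is set by controls: 0 for no effect and ±100 for the full control effect.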 The following applies: ME-180 (cervical carcinoma) SIE beta-lactamase reporter, IL-6 stimulated, 5 h; at 7.69 µM (top of the series) unless noted. An outline of the steps:
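Normalization used AC90 stimulation (300 pM IL-6) and AC90 inhibition (125 nM pan-JAK inhibitor at 40 pM IL-6). The underlying signal is SIE-driven beta-lactamase in ME-180 cells after 5 h IL-6 exposure with compound.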

Assay [5] deals with Glucocorticoid receptor (Homo sapiens) (UniProt P04150). Put plainly: GR-GFP Redistribution (AID 450;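 active = compounds whose dose series gives a full or clear partial fitted curve of increased nuclear translocation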; note: potency is the fitted concentration of half-maximal effect). The following applies: U2OS GR-GFP nuclear translocation, laser cytometry, 2 h.
Chain of Glucocorticoid receptor (Homo sapiens) (P04150 whole entry, looked up, the tested form may be a part): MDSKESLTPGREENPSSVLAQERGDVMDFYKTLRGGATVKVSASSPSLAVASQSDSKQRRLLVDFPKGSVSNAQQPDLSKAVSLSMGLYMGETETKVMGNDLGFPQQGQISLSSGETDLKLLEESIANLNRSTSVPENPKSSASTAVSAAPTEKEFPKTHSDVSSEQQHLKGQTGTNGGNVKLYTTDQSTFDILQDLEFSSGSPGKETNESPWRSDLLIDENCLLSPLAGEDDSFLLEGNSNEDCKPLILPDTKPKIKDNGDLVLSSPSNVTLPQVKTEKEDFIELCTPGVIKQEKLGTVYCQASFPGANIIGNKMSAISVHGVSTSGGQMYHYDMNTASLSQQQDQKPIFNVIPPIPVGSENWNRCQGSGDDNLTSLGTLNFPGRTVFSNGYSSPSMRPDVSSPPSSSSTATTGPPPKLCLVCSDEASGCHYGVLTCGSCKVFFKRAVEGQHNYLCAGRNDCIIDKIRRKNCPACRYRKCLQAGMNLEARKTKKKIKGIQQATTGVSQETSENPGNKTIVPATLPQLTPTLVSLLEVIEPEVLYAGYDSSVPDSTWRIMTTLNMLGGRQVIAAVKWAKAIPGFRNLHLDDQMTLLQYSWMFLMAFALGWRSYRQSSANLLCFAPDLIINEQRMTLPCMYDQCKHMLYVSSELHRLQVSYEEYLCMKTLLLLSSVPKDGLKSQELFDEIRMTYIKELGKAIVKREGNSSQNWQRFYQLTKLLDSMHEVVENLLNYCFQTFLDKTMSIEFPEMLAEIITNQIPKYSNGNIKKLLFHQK
The target is the same in assay [6]. The experiment in a line: GR-EFC Redistribution (AID 451; calls by dose curve; note: potency is the fitted concentration of half-maximal effect). Particulars: CHO-K1 GR-EFC translocation, beta-gal luminescence, 2 h. An outline of the steps: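 CHO-K1 cells expressing nuclear EA and GR-ED fragments of b-gal; compounds titrated up to 46 uM final, 2 h at 37 C. GR nuclear translocation read as complemented b-gal luminescence after 1 h RT detection.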

For assay [7], the target named is Mitogen-activated protein kinase 10 (Mus musculus) (UniProt Q61831). The experiment in a line: JNK3 AlphaScreen Assay (AID 530).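 Note: kinase came from lysate of stimulated human HepG2 cells; signal reports phosphorylation of biotinylated GST-cJun 1-79 at Ser73 with 10 µM ATP; % is set by controls: 0 for no effect and ±100 for the full control effect.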 The following applies: JNK3 lysate, c-Jun phosphorylation; series mostly up to 57.1 µM. An outline of the steps: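 HepG2 lysate (IL-1b/TNFa pre-activated) + biotin-GST-cJun 1-79 + anti-pSer73 cJun; cpd titration, 15 min RT; ATP 10 uM start; Tris pH 7.6, MgCl2, DTT, vanadate; beads in EDTA buffer; AlphaScreen.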

Assay [8] has as its target 3',5'-cyclic-AMP phosphodiesterase 4B (Homo sapiens) (UniProt Q07343). The experiment in a line: qHTS Assay for Inhibitors of PDE-IV (AID 607; active = well fitted activation curve with a large enough effect in the main read-out, with a control signal flat, not every such curve was filed as active; note: % of control where 0% means no effect). The following applies: HEK293 ACTOne CNG channel cells, membrane potential fluorescence; series mostly up to 22.9 µM. An outline of the steps: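 HEK293 ACTOne cells with CNG channel (1000/well), endogenous PDE4; membrane potential dye, compounds up to 22.9 uM final. Fluorescence Ex 535/Em 590; RO 20-1724 (100 uM final) as reference.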
(In qHTS, concentration-response curves come from the screen itself.)

Assay [9] addresses Cytochrome P450 3A4 (Homo sapiens) (UniProt P08684). Put plainly: qHTS Assay for Inhibitors and Substrates of Cytochrome P450 3A4 (AID 884; active = well fitted curve in the direction sought with a large enough effect; an effect the other way counts as inactive or inconclusive; note: potency is the fitted concentration of half-maximal effect; nearly all actives have a fitted effect of over 50% in size). The following applies: recombinant CYP3A4, Luciferin-PPXE luminescence; series mostly up to 57.1 µM. The method in brief: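 Luminescent readout of luciferin produced by CYP3A4 (20 nM) dealkylation of Luciferin-PPXE, 25 uM (its KM). NADPH-driven reaction ran 60 min at RT after 10 min compound preincubation; data scaled to 57 uM ketoconazole as 100% inhibition.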

Assay [10] shares this target. Put plainly: qHTS Assay for Activators of Cytochrome P450 3A4 (AID 885; active = well fitted curve in the direction sought with a large enough effect; an effect the other way counts as inactive or inconclusive; note: nearly all actives have a fitted effect of over 65% in size). The following applies: recombinant CYP3A4, Luciferin-PPXE luminescence, 60 min; series mostly up to 57.1 µM. The method in brief:
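Human CYP3A4 dealkylates Luciferin-PPXE to luciferin, which luciferase detection converts to light. Substrate was at its KM (25uM), buffer 200mM KPO4, reaction 60 min at RT.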

Assay [11] is described as follows: Confirmation and Secondary Assay for Modulators of Hemoglobin Beta Chain Splicing at IVS2 654 locus (AID 910; active = well fitted curve in the direction sought with a large enough effect; an effect the other way counts as inactive or inconclusive;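 note: HeLa cells stably carrying EGFP split by mutant beta-globin IVS2-654 intron; % of control where 0% means no effect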). The following applies: HeLa EGFP-654 splicing reporter, GFP fluorescence, 48 h; series mostly up to 38.3 µM. An outline of the steps:
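HeLa cells stably expressing EGFP interrupted by β-globin IVS2-654 intron, seeded overnight in Opti-MEM/2% FCS, then treated 2 days at 37 °C. Restored splicing read as total peak GFP intensity per well by laser scanning cytometry (488 nm excitation, 500–520 nm emission); 500 nM antisense PNA as control.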

Assay [12] can be described thus: Confirmation and Secondary Assay for Modulators of Hemoglobin Beta Chain Splicing at IVS2 705 locus (AID 930; active = well fitted curve in the direction sought with a large enough effect; an effect the other way counts as inactive or inconclusive;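 note: HeLa cells stably expressing the EGFP-705 splicing reporter; GFP fluorescence per well restored by corrected splicing of the IVS2-705 intron in EGFP; % of control where 0% means no effect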). Particulars: HeLa EGFP-705 splicing reporter, GFP fluorescence, 48 h; series mostly up to 38.3 µM. The method in brief: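 First, HeLa EGFP-705 cells are seeded at 500/well in Optimem with 2% FCS and left overnight. Next, compound or DMSO is added for 2 days. Finally wells are laser-scanned and total peak GFP intensity scored.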

Assay [13] in a line: Primary qHTS for small molecule stabilizers of the endoplasmic reticulum resident proteome: Secreted ER Calcium Modulated Protein (SERCaMP) assay (AID 1508630; active = well fitted curve in the direction sought with a large enough effect; an effect the other way counts as inactive or inconclusive; note: % is set by controls: 0 for no effect and ±100 for the full control effect). Particulars: SH-SY5Y GLuc-SERCaMP (Gaussia luciferase released on ER calcium loss) secretion, thapsigargin, luminescence; series mostly up to 38.4 µM. An outline of the steps:
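The SH-SY5Y reporter protocol was run at 3 concentrations up to 38.3 uM (primary) or 11 concentrations (follow-up): 16 h compound, 100 nM thapsigargin for 4 h, then extracellular luciferase luminescence.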

Assay [14] addresses Ubiquitin carboxyl-terminal hydrolase 1 (Homo sapiens) (UniProt O94782). Put plainly: Inhibitors of USP1/UAF1: Pilot qHTS (AID 504865; active = well fitted curve in the direction sought with a large enough effect; an effect the other way counts as inactive or inconclusive;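 note: rhodamine fluorescence freed from ubiquitin-rhodamine substrate followed over time; top concentration of the series differs between compounds; % is set by controls: 0 for no effect and ±100 for the full control effect; nearly all actives have a fitted effect of over 35% in size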). Particulars: purified USP1/UAF1, Ub-rhodamine cleavage fluorescence; series mostly up to 54.9 µM. An outline of the steps:
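Kinetic fluorescence assay: 1nM USP1/UAF1, 15 min compound preincubation, then 150nM Ub-Rho; 480/540 nm.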

Assay [15] concerns the target Cytochrome P450 2D6 (Homo sapiens) (UniProt P10635). The experiment in a line: qHTS Assay for Inhibitors and Substrates of Cytochrome P450 2D6 (AID 891; active = well fitted curve in the direction sought with a large enough effect; an effect the other way counts as inactive or inconclusive; note: potency is the fitted concentration of half-maximal effect; nearly all actives have a fitted effect of over 60% in size). Particulars: recombinant CYP2D6, luciferin-ME EGE luminescence; series mostly up to 57.1 µM. The method in brief: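 Luminescent read-out of luciferin formed by 5 nM human CYP2D6 demethylating 30 uM Luciferin-ME EGE (Km level) over 60 min at room temperature after NADPH regeneration addition. Data normalized to full inhibition by 1.43 uM quinidine.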

The target of assay [16] is Lysosomal acid glucosylceramidase (Homo sapiens) (UniProt P04062). The experiment in a line: Glucocerebrosidase-p2 (AID 348; in the data active = potency below about 10 µM; note: potency is the fitted concentration of half-maximal effect). Particulars: purified GBA, blue fluorogenic substrate, 40 min. The method in brief: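 Normal human glucocerebrosidase (0.2 nM) with blue fluorogenic substrate (80 uM final) in citrate/phosphate pH 5.9 with 10mM sodium taurocholate, 0.01% tween-20; 40 min RT, NaOH/glycine stop; fluorescence Ex 365/Em 440; AC50 from a titration from 0.6 nM upwards.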
Chain of Lysosomal acid glucosylceramidase (Homo sapiens) (P04062 whole entry, looked up): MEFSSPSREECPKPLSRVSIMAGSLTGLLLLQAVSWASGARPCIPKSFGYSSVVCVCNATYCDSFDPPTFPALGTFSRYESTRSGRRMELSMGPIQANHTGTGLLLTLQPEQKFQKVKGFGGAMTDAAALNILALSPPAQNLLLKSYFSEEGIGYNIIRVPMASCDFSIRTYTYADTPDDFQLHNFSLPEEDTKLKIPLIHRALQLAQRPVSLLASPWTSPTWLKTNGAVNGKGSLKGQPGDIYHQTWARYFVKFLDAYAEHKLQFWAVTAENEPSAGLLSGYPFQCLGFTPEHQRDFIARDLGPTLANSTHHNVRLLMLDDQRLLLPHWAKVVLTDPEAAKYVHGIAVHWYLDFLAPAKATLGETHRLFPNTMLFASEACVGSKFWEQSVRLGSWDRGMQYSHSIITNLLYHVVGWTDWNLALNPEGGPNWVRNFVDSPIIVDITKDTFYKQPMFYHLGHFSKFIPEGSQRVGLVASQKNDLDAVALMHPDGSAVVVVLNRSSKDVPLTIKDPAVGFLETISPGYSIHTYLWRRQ

Chain of Cytochrome P450 1A2 (Homo sapiens) (P05177 whole entry, looked up): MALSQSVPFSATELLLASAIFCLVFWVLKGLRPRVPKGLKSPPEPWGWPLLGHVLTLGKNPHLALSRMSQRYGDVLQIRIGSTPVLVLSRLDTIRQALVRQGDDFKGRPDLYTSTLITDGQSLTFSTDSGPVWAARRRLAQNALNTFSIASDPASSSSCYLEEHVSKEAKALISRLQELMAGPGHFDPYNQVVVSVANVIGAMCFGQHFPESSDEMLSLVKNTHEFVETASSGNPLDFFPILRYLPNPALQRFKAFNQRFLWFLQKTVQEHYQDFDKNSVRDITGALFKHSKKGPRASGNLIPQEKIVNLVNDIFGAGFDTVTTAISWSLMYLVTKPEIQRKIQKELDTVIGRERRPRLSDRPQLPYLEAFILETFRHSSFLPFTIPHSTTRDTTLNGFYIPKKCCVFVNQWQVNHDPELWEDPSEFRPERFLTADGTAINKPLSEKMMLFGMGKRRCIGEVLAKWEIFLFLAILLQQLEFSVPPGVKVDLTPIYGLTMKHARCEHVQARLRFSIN
Chain of 3',5'-cyclic-AMP phosphodiesterase 4B (Homo sapiens) (Q07343 whole entry, looked up): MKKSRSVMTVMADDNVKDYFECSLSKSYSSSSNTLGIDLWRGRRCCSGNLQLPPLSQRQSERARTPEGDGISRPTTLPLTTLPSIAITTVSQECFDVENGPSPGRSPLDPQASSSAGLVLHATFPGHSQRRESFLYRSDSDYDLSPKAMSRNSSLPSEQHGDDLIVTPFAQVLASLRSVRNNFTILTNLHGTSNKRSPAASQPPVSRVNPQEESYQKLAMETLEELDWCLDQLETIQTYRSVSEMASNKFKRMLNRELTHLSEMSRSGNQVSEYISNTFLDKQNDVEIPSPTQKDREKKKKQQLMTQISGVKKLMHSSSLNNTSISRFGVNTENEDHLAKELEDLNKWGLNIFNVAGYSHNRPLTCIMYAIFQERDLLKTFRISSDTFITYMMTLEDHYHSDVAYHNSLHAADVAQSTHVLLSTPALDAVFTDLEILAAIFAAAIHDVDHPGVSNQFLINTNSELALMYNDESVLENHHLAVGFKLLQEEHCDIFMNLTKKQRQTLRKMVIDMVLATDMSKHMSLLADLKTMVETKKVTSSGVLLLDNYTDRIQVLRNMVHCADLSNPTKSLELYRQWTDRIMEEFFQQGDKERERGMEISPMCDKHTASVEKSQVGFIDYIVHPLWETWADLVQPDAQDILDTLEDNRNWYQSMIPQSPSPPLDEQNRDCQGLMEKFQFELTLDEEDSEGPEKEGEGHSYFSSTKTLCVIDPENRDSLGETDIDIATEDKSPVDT
Chain of Cytochrome P450 3A4 (Homo sapiens) (P08684 whole entry, looked up): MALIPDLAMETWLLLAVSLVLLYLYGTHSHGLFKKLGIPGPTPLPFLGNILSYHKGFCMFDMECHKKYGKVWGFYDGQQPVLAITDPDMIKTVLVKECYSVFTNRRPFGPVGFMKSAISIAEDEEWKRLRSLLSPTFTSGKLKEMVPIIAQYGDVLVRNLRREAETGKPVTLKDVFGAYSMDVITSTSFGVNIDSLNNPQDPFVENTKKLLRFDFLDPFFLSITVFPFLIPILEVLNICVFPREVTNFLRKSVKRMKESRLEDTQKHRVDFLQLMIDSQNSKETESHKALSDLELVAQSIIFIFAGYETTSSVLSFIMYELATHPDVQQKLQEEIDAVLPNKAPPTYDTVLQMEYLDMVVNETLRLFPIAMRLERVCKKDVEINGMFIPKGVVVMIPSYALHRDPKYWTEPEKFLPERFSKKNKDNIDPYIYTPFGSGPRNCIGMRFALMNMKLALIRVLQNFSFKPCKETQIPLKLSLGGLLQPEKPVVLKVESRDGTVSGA
Chain of Cytochrome P450 2D6 (Homo sapiens) (P10635 whole entry, looked up): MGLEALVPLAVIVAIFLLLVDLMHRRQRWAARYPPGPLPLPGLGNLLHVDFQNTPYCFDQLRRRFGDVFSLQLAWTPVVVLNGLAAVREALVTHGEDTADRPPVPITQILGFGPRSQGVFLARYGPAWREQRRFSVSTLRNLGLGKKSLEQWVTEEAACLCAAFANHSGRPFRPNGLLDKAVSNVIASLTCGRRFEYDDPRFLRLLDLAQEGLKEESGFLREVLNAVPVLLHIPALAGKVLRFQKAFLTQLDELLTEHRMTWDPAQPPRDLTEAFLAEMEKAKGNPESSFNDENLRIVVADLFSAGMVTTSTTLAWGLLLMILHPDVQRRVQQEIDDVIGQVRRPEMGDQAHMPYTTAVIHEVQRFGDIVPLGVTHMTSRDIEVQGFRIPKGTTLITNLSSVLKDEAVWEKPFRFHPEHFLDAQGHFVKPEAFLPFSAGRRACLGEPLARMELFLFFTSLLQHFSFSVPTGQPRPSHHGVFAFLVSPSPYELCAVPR
Chain of Ubiquitin carboxyl-terminal hydrolase 1 (Homo sapiens) (O94782 whole entry, looked up): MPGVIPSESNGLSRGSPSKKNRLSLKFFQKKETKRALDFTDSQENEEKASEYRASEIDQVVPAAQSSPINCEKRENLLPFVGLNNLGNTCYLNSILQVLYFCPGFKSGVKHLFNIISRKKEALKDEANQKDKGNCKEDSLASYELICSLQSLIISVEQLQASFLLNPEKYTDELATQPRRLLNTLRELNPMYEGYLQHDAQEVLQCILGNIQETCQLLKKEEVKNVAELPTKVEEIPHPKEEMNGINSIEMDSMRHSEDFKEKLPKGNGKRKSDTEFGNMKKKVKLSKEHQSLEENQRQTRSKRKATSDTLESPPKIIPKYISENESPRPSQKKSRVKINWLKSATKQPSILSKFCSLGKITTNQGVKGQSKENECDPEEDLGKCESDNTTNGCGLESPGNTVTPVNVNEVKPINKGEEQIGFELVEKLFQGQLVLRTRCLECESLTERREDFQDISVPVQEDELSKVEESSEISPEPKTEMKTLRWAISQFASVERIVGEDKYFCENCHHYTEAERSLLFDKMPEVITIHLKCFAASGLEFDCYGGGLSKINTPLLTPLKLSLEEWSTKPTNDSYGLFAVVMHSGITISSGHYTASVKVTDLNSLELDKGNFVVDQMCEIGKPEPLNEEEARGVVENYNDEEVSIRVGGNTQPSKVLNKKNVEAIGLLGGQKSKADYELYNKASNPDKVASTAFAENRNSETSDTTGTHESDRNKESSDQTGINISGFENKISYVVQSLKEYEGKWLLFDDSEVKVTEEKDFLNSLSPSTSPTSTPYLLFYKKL

As for `COc1ccccc1CNc1nc(-c2ccc(N(C)C)cc2)nc2ccccc12`, the activity change, negative = inhibition in assay [1] was 1.38%; in [3], -29.6%. The Potency was 2.51 µM (active) in [2], over 46 µM in assay [5], over 46 µM in assay [6] and 3.16 µM (active) in [9]. Moreover, the activity, negative = inhibition in assay [4] was 20.3%. Also, the Potency entry in assay [7], in [8], in assay [10] and in assay [11] was “inactive” in each case. The result in assay [12] and in assay [13] was inactive.

Consider `CN(Cc1ccco1)c1ccnc(-c2ccoc2)n1`, for which the values for the activity change, negative = inhibition in assay [1] and in assay [3] were 12% and -2.04%, respectively. Also, the Potency in assay [2] is 12.6 µM (active); in [6] it was over 46 µM. The activity, negative = inhibition in assay [4] was -14.2%. For the same compound, the Potency result in assay [7], in assay [8], in assay [11] and in [14] was “inactive” in each case. Moreover, the result in assay [12] and in [13] was inactive.

Take `CC(C)NC(=O)N1CCCC2(CCN(C(=O)c3ccco3)CC2)C1`: the results for the activity change, negative = inhibition in [1] and in [3] were 4.82% and -9.54%, respectively. Also, the Potency result in assay [2], in assay [7], in [8] and in [10] was “inactive” throughout. For the same compound, the activity, negative = inhibition in assay [4] was -11.2%. The Potency in assay [6] was over 46 µM; in [15] it was 2.51 µM (active). The outcome in [13] was inactive.

Consider `O=S(=O)(c1ccccc1)N1CCC2(CCCN(Cc3cc(C(F)(F)F)cc(C(F)(F)F)c3)C2)CC1`, for which the results for the Potency in assay [16] and in assay [6] were over 11.4 µM and over 46 µM, respectively. Also, in [4], the activity, negative = inhibition is 5.03%. For the same compound, the Potency result in assay [7] and in assay [8] was “inactive” in each case. Also, the outcome in assay [13] was inactive.

`CCNc1ncc2nc(-c3cccc(C#N)c3)c(=O)n(C)c2n1`: the activity change, negative = inhibition in assay [1] was 15.2%. Also, the Potency is 2.51 µM (active) in [2], over 9.22 µM in assay [5] and over 46 µM in assay [6]. For the same compound, the activity, negative = inhibition in assay [4] was 30%. Also, the Potency result in [7], in assay [8] and in [10] was “inactive” each time. Moreover, the result in assay [13] was inactive.

Consider `O=C(c1cnccn1)N1CCC2(CCCN(c3ccccn3)C2)CC1`, for which the activity change, negative = inhibition in [1] was -13%. Besides, the Potency result in assay [2], in assay [7], in assay [8] and in [10] was “inactive” in each case. Also, the activity, negative = inhibition in [4] was 1.23%. The Potency in assay [6] was over 46 µM. In addition, the outcome in [13] was inactive.

As for `COc1ccc(NC(=O)N2CCCC3(CCN(C(=O)c4cccc(F)c4)CC3)C2)cc1`, the activity change, negative = inhibition in [1] is -26.5%; in assay [3], -25.3%. The Potency entry in [2], in assay [7], in assay [8] and in assay [10] was “inactive” throughout. Moreover, the activity, negative = inhibition in assay [4] was -10.9%. Also, in assay [6], the Potency is 29.5 µM (active). In addition, in assay [13], the outcome was inactive.
